KDM5B inh – inhibitors of human KDM5B histone demethylase; KDM5B demethylase, FDH-coupled NADH fluorescence (FDH is formaldehyde dehydrogenase); 2.6% of 220,000 active; AID 1347165; Q9UGL1; Potency, µM (highest dose often 57.7 µM), most hits filed as inhibitors; active = well fitted inhibition curve with a large enough effect; note: nearly all actives have a fitted effect of over 70% in size
Target sequence (Q9UGL1 whole entry, looked up): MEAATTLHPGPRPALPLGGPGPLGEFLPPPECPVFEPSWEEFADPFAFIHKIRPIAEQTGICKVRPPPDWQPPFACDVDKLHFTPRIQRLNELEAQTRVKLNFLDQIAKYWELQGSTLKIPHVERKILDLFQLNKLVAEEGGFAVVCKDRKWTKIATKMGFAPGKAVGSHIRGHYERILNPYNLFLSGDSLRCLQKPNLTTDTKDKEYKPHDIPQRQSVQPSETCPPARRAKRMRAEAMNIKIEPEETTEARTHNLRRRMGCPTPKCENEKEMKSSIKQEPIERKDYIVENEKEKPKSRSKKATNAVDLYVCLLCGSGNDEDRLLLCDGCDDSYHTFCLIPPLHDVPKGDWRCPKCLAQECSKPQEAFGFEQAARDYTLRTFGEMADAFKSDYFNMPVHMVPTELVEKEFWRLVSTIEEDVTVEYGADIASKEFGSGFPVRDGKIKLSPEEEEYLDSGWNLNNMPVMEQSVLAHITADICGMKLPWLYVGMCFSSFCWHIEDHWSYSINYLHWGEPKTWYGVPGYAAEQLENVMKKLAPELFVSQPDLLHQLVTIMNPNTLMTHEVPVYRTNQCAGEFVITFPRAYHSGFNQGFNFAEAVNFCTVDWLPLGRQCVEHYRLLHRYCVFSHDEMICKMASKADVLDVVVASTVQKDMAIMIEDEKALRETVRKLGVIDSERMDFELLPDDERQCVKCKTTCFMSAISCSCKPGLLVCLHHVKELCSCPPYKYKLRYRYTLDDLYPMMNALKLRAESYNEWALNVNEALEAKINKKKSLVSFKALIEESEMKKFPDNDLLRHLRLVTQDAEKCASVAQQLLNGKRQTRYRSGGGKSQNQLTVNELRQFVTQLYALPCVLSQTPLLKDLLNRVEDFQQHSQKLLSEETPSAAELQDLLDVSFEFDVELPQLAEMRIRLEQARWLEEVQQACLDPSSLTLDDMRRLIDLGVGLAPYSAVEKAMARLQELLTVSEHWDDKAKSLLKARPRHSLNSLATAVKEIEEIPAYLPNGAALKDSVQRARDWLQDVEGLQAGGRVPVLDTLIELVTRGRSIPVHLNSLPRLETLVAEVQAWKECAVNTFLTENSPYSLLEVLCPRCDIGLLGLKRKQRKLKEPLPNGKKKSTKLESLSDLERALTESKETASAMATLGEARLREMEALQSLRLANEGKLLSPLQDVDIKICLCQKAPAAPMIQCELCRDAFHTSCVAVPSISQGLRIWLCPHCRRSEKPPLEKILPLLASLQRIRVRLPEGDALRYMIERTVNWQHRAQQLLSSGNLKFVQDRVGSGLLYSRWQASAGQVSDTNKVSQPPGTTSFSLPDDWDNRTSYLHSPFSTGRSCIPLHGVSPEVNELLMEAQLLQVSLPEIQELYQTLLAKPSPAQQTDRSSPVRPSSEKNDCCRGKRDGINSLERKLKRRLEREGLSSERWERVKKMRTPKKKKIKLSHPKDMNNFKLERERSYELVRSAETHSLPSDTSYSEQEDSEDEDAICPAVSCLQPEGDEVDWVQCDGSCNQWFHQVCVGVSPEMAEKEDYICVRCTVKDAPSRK
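Measured: NADH fluorescence change, 30 min, RT. System: KDM5BΔAP 200 nM final, H3K4me3 peptide, α-KG, Fe(II), ascorbate, NAD⁺ plus FDH, pH 7.5 HEPES. Compounds: titrated, 10 min pre-incubation with enzyme.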
Large screens that a line does not name were inactive. This is one part of a sample in which hits are shown more often than they occur.

CN(C)C[C@@H]1CN(c2ncccn2)C[C@H]1NC(=O)c1c(F)cccc1F	KDM5B inh 31.6µM
Cc1ccc(C2=C(O)C(=O)N(Cc3ccco3)C2c2ccc(C(C)C)cc2)cc1 (centres undefined)	none
O=C1/C(=C/c2cccc(Br)c2)Cc2ccccc21	none
CC12CC3CC(C)(C1)CC(C(=O)NCc1ccccn1)(C3)C2	none
O=C(c1ccccc1)N1CCN(C(=O)c2[nH]c3ccccc3c2Cl)CC1	none
CC(C)CNc1ncnc2c1CN(C1CCCC1)C(=O)CN2C	none
N#Cc1cccc(NC(=O)C2(c3ccc(Cl)cc3)CCC2)c1	none
O=C(Cc1ccccc1F)NCc1cccnc1N1CCCCC1	none
COc1ccc(C2Oc3c(C(C)(C)C)cc(C(C)=O)c4c(OC(C)=O)c(C(C)(C)C)cc2c34)cc1OC (centres undefined)	none
COc1ccc(-c2noc(-c3nc(C)no3)n2)cc1	none
COCC(=O)N(C1CCOCC1)C1CCN(C(=O)c2ccc(F)cc2F)CC1	none
Cc1ccc(-c2csc(Nc3ccccc3)n2)cc1C	none
COCCN(Cc1nccs1)Cc1cn[nH]c1-c1ccc(F)cc1	none
Cc1ccc(NC(=O)c2cc3n(n2)CC(c2ccc(Cl)cc2)OC3)cc1F (centres undefined)	KDM5B inh 28.2µM
CCC(=O)N[C@@H]1CN(Cc2ccccc2)C[C@H]1CN(C)C	none
CN(C(=O)Cn1nc(Cc2cccnc2)c2ccccc2c1=O)c1ccc(F)cc1	none
CCN1CCN(Cc2cc(=O)oc3cc(C)ccc23)CC1	none
Cc1nc(-c2ccc(F)cc2)n(Cc2ccc(F)cc2)c(=O)c1CCO	none
COC(=O)c1sc(S(=O)(=O)Nc2ccc(Br)cc2F)c(C(=O)OC)c1C	none
O=C(CN1CCCC1c1ccc(F)cc1)Nc1ccc(F)c(F)c1 (centres undefined)	none
COc1ccc(-c2nc(C3CC(=O)N(c4ccc(F)cc4)C3)no2)cc1 (centres undefined)	none
COc1ccc(S(=O)(=O)NCCc2ccccc2)cc1-c1noc(C(C)(C)C)n1	none
CN1CCC(N[C@H]2[C@H](O)[C@H](O)C[C@@H]2c2ccc(N3CCOCC3)nc2)CC1	KDM5B inh 31.6µM
COc1ncccc1-c1cc(C(=O)NCCN2CCOCC2)c2c(c1)ncn2C	KDM5B inh 35µM
CN1C[C@@H](F)[C@@H](OCc2nc3ccc(C(F)(F)F)cc3[nH]2)C1	none
CCN1C(=O)C2(CCN(S(=O)(=O)c3ccc(Cl)cc3C)CC2)c2ccccc21	none
CCCc1cc(=O)oc2cc(OCC(=O)OC(C)(C)C)ccc12	none
CCc1c(C)sc(NC(=O)CCC(=O)O)c1C(=O)NC1CC1	none
CC(C)(C)NC(=O)C(=O)NC(C)(C)C	none
Cc1cc(C)cc(-n2ccnc(NCc3ccc(F)cc3)c2=O)c1	none
O=C(c1cc2n(n1)CC(c1ccc3c(c1)OCO3)OC2)N1CCCC1 (centres undefined)	KDM5B inh 28µM
Cc1cccc(C)c1-c1cc(C(=O)N2CCOCC2)c2cnn(C)c2n1	none
COc1ccc(CN2CCN(C(=O)c3cc4c(s3)CCCC4)CC2)cc1OC	none
CC(C)c1ccc(CNC(=O)c2cc3n(n2)CC(c2ccc(Cl)cc2)OC3)cc1 (centres undefined)	none
COc1ccc(OC)c(NC(=O)Cn2c(N3CCC(C)CC3)nc(C)cc2=O)c1	none
Cn1ccc2c(C(=O)NCc3cccnc3)nc(-c3cccc(F)c3)cc21	KDM5B inh 22µM
COc1cccc(C(=O)N[C@@H]2CN(S(C)(=O)=O)C[C@H]2CN(C)C)c1C	none
COCCNC(=O)CCCN1C(=O)COc2ccc(C(=O)COc3cc(C)ccc3F)cc21	none
Cc1cc(C[C@@H]2COC[C@@H]2NC(=O)c2cc(CC(C)C)nc(N)n2)on1	KDM5B inh 32µM
Cc1ccc2oc([C@H]3CCN(Cc4ccc(C(F)(F)F)cc4)C3)nc2c1	none
COc1ccc(-c2nccc3c(=O)cc(N4CCOCC4)oc23)cn1	KDM5B inh 35µM
CCC(C)C(NC(=O)c1ccccc1)C(=O)NOCc1ccccc1 (centres undefined)	none
COC(=O)c1ccc(C)c(NC(=O)CN(c2cc(C(F)(F)F)ccc2Cl)S(C)(=O)=O)c1	none
O=c1c2nc(-c3ccccc3C(F)(F)F)ccc2ncn1C1CC1	none
CNC(=O)[C@@H]1CN(C(=O)c2cnc[nH]2)C[C@H]1COC	none
CCOC(=O)c1[nH]c(C)c(C=O)c1C	none
CC(=O)Nc1ccc(C)cc1S(=O)(=O)n1cc2c(=O)n(C)c(=O)n(C)c2n1	none
CCCn1cc(-c2ccncc2)cc1C(=O)NCc1cccc(F)c1	KDM5B inh 25.1µM
COCC(=O)N[C@@H]1CN(C(=O)c2cc3ccccc3[nH]2)CC[C@@H]1CO	none
COc1ccc(-c2cc(N3CCN(C(=O)c4ccc(C#N)cc4)CC3)n[nH]2)cc1	none
COc1cc(C2CC(=O)Nc3ccsc32)ccc1OCc1ccccc1 (centres undefined)	none
Cc1noc(-c2cccc(OC3CN(C(=O)c4cccn4C)C3)c2)n1	none
CCCc1ccc(NC(=O)C2CCCN(c3cnccn3)C2)cc1 (centres undefined)	none
CC(=O)N1CCCC(c2nnc3n2CCNC3)C1 (centres undefined)	KDM5B inh 79µM
NC(=O)Cc1csc(NC(=O)CCc2ncc(-c3ccc(F)cc3F)o2)n1	none
O=[N+]([O-])c1ccccc1/C=N/NS(=O)(=O)c1ccccc1	none
CCc1cc2c(=O)c(-c3ccc4c(c3)OCCCO4)coc2cc1OS(C)(=O)=O	none
Cc1cccn2c(=O)c3cc(C(=O)NCc4cccnc4)c(=N)n(CC4CCCO4)c3nc12 (centres undefined)	none
COc1ncccc1-c1ccnc(-c2nnc(C)n2C2CCCCC2)c1	KDM5B inh 28µM
C/C(=N/Nc1ccc(S(N)(=O)=O)cc1[N+](=O)[O-])c1cccc(C(F)(F)F)c1	none
CN1CCN(c2ccc(-c3cn(C)c(=O)n4cc(CNc5ccccc5)nc34)cn2)CC1	KDM5B inh 28µM
CC(C)(C)C(=O)N[C@H]1CO[C@H]2[C@@H]1OC[C@@H]2Nc1nccc(-c2ccc(-c3ccccc3)cc2)n1	none
COC(=O)/C(C#N)=C/c1ccc(-c2ccc(Br)cc2)o1	none
CCOC(=O)c1ccc(N2C(=O)[C@@H]3C(Cc4ccc(O)cc4)NC4(C(=O)Nc5ccc(F)cc54)[C@@H]3C2=O)cc1 (some centres undefined)	none
COCCNC(=O)c1ccc2c(c1)N(C)C(CC(=O)N(C)CC(C)C)CO2 (centres undefined)	KDM5B inh 32µM
O=C1c2cc(N3CCOCC3)nc(-c3cccc(F)c3)c2CN1CC1CC1	KDM5B inh 35µM
Cn1cc(CN[C@H]2[C@H](O)[C@H](O)C[C@@H]2c2ccc(N3CCOCC3)nc2)cn1	KDM5B inh 39.8µM
COC(=O)[C@@H]1Cc2nc[nH]c2CN1Cc1ccc([N+](=O)[O-])cc1	KDM5B inh 28µM
COc1ccccc1/C=C/C=C(/C#N)C(=O)Nc1ccccc1C(=O)O	none
CCOC(=O)N1CCN(C(=O)CN(c2ccc(F)cc2)S(C)(=O)=O)CC1	none
O=C1NCc2cc(-c3cc4c(ccn4Cc4ccncc4)c(N4CCOCC4)n3)ccc21	KDM5B inh 32µM
CCc1c(C)sc(NC(=O)C2CC2)c1C#N	none
Cc1cc(F)ccc1NC1CN(C(=O)OC(C)(C)C)C1	none

Source: PubChem
